# Experimental data from PubChem BioAssay (NCATS).
# Records with an inconclusive call do not appear. Where a call stands in place of a potency, no number is given. Calls of active or inactive are those of the source. Calls follow the shape of the dose curve; as a rule, active = well fitted curve in the direction sought with a large enough effect; inconclusive = small, poorly fitted or top-dose-only effect, or another doubt; inactive = no such curve, though single readings can be large; an effect the other way counts as inactive or inconclusive.
# Columns and labels:
# [1] = tested on: Zika virus NS2B-NS3 protease (unlinked complex); experiment: Primary screen GU Rhodamine qHTS for Zika virus inhibitors: Unlinked NS2B-NS3 protease assay (AID 1347159); settings: Recombinant ZIKV NS2B-NS3 protease, Rhodamine110 substrate fluorescence; series mostly up to 107 µM; also: nearly all actives have a fitted effect of over 60% in size
# Procedure, shortened: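 Noncovalent NS2B hydrophilic domain–NS3 protease domain complex (25 nM) preincubated 15 min at room temperature with compounds (up to 114 microM) in 10 mM Tris-HCl pH 8.0, 0.01% Tween 20; 1.5 microM Rhodamine110 substrate added, fluorescence change over 15 min fitted to Hill equation.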
# [2] = tested on: Zika virus NS2B-NS3 protease (linked construct); experiment: Primary screen NINDS Rhodamine qHTS for Zika virus inhibitors (AID 1347160); settings: purified NS2B-NS3 protease, Rhodamine110 substrate fluorescence; series mostly up to 57.1 µM; also: nearly all actives have a fitted effect of over 55% in size
# Procedure, shortened: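 Purified linked NS2B-NS3 protease (NS2B hydrophilic domain joined to NS3 protease by flexible linker), 25 nM in 10 mM Tris-HCl pH 8.0, 0.01% Tween 20. Compounds titrated, 15 min preincubation at room temperature; 1.5 microM Rhodamine110 substrate, FITC fluorescence change over 15 min.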
# [3] = tested on: Zika virus NS2B-NS3 protease (linked construct); experiment: 384 well plate NINDS Rhodamine confirmatory qHTS for Zika virus inhibitors (AID 1347164); settings: rhodamine-110 peptide substrate fluorescence; series mostly up to 100 µM; also: top concentration of the series differs between compounds; nearly all actives have a fitted effect of over 65% in size
# Procedure, shortened: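 Compounds are incubated about 15 minutes with linked protease (5, 30 or 60 nM final). Rhodamine 110-tagged Ac-LKRR substrate (10 microM final) is added and fluorescence measured after 25 minutes.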
# [4] = HepG2 cells viability qHTS for Zika virus inhibitors (AID 1347168); settings: Zika counter-screen; series mostly up to 45.9 µM
# Procedure, shortened: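 Cells seeded at 2.5 x 10^5 cells/mL in DMEM with 4% FBS and attached overnight at 37 degrees C, then exposed to compound for 24 to 48 hours. Viability read as ATP content by CellTiter Glo luminescence.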
# [5] = Confirmatory screen NINDS Rhodamine qHTS for Zika virus inhibitors (AID 1347161); settings: purified enzyme assay, Rhodamine110 substrate fluorescence, 15 min; series mostly up to 114 µM;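 also: purified Zika NS2B-NS3 protease with linked NS2B cofactor domain and Rhodamine110 peptide substrate; nearly all actives have a fitted effect of over 60% in size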
# Procedure, shortened: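 Kinetic fluorescence (Ex 480 nm, Em 540 nm) over 15 min with 1.5 microM Rhodamine110 peptide and 25 nM linked protease.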
# [6] = OV-KATE Cancer Cell Toxicity qHTS against the NCATS CANVASS Library (AID 1347345); settings: OV-KATE cells viability, CellTiter-Glo luminescence, 72 h; also: potency is read from the fitted curve at half-maximal effect
# Procedure, shortened: (§1)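 Step one: seed 1000 cells per well. Step two: incubate 4 h. Step three: add test compounds in 11 concentrations. Step four: culture 72 h, then add CellTiter-Glo and record luminescence after 15min.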
# [7] = HPAF-II Cancer Cell Toxicity qHTS against the NCATS CANVASS Library (AID 1347346); settings: HPAF-II viability, CellTiter-Glo ATP luminescence, 72 h; also: potency is read from the fitted curve at half-maximal effect; nearly all actives have a fitted effect of over 55% in size
# Procedure, shortened: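 Cytotoxicity in HPAF-II pancreatic cancer cells: 72 h treatment across 11 concentrations, ATP-based CellTiter-Glo luminescence endpoint.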
# [8] = UWB1.289 Cancer Cell Toxicity qHTS against the NCATS CANVASS Library (AID 1347347); settings: UWB1.289 viability, CellTiter-Glo luminescence, 72 h; also: potency is read from the fitted curve at half-maximal effect; nearly all actives have a fitted effect of over 60% in size
# Procedure, shortened: as §1
# [9] = OV-SAHO Cancer Cell Toxicity qHTS against the NCATS CANVASS Library (AID 1347348); settings: OV-SAHO viability, CellTiter-Glo luminescence, 72 h; also: potency is read from the fitted curve at half-maximal effect; nearly all actives have a fitted effect of over 55% in size
# Procedure, shortened: as §1
# [10] = Panc-1005 Cancer Cell Toxicity qHTS against the NCATS CANVASS Library (AID 1347349); settings: Panc-1005 viability, CellTiter-Glo luminescence, 72 h; also: potency is read from the fitted curve at half-maximal effect; nearly all actives have a fitted effect of over 60% in size
# Procedure, shortened: as §1
# [11] = U-118MG Cancer Cell Toxicity qHTS against the NCATS CANVASS Library (AID 1347351); settings: U-118MG viability, CellTiter-Glo luminescence, 72 h; also: potency is read from the fitted curve at half-maximal effect
# Procedure, shortened: as §1
# [12] = COV-362 Cancer Cell Toxicity qHTS against the NCATS CANVASS Library (AID 1347352); settings: COV-362 viability, CellTiter-Glo luminescence, 72 h; also: potency is read from the fitted curve at half-maximal effect
# Procedure, shortened: (§2)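 qHTS cytotoxicity: compounds tested in 11 concentrations on 1000 seeded cells per well over 72 h; bortezomib served as control; signal from CellTiter-Glo luminescence.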
# [13] = A2780 Cisplatin Sensitive Ovarian Cancer Cell Toxicity qHTS against the NCATS CANVASS Library (AID 1347353); settings: A2780 ovarian cancer viability, ATPLite luminescence, 72 h
# Procedure, shortened: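 Seventy-two-hour exposure of cisplatin-sensitive A2780 ovarian cells to an 11-concentration qHTS series; cytotoxicity is inferred from loss of ATPLite luminescence. Bortezomib titration served as positive control.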
# [14] = HEK-293 Cancer Cell Toxicity qHTS against the NCATS CANVASS Library (AID 1347355); settings: HEK-293 viability, CellTiter-Glo luminescence, 72 h; also: potency is read from the fitted curve at half-maximal effect; nearly all actives have a fitted effect of over 65% in size
# Procedure, shortened: as §2
# [15] = HPAF-II 24hr Apoptosis Induction qHTS against the NCATS CANVASS Library (AID 1347356); settings: HPAF-II caspase-3/7 Caspase-Glo luminescence; series mostly up to 46.1 µM
# Procedure, shortened: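 Apoptosis induction in HPAF-II pancreatic cancer cells is measured as caspase-3/7 luminescence after a 24-hour exposure to compounds.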
compound,measurement,setting,value
C=C[C@H]1C(O[C@@H]2O[C@H](CO)[C@@H](O)[C@H](O)[C@H]2O)OC=C2C(=O)N3CCc4c([nH]c5ccccc45)[C@H]3C[C@H]21 (stereo not given in full),Potency,[1],inactive
same,Potency,[2],inactive
FC(F)(F)c1cc(-c2ncn(/C=C\c3nnco3)n2)cc(C(F)(F)F)c1,Potency,[1],inactive
same,Potency,[2],inactive
OCCc1ccc(O[C@@H]2O[C@H](CO)[C@@H](O)[C@H](O)[C@H]2O)cc1,Potency,[1],inactive
same,Potency,[2],inactive
CCCCNc1ncc2c(-c3ccc(F)cc3)nn(CC3CCC(N)CC3)c2n1 (stereo not given),Potency,[1],inactive
same,Potency,[2],inactive
Cc1ccc(-c2ccc3c(ccc4sc5c(c43)NC[C@@H](C)NC5=O)n2)cn1,Potency,[1],inactive
same,Potency,[2],inactive
C[C@@H]1O[C@@H](O[C@@H]2[C@@H](O)[C@@H](O[C@]3(CO)O[C@H](CO)[C@@H](O)[C@@H]3OC(=O)/C=C/c3ccc(O)cc3)O[C@H](CO)[C@H]2OC(=O)/C=C/c2ccc(O)cc2)[C@H](O)[C@H](O)[C@H]1O[C@@H]1O[C@@H](C)[C@H](O[C@@H]2OC[C@](O)(CO)[C@H]2O)[C@@H](O)[C@H]1O,Potency,[1],inactive
same,Potency,[2],inactive
CC1=C(C)C(=O)OC(C(C)C2CCC3C4C5OC5C5(O)CC(OC6OC(CO)C(OC7OC(C)C(O)C(O)C7O)C(O)C6O)CC(O)C5(C)C4CCC23C)C1 (stereo not given),Potency,[1],inactive
same,Potency,[2],inactive
CC(Oc1ccc2[nH]nc(/C=C/c3cnn(CCO)c3)c2c1)c1c(Cl)cncc1Cl (stereo not given),Potency,[1],inactive
same,Potency,[2],inactive
COC(=O)c1cc(OC)cc(OC)c1C(=O)c1c(OC)cc2c(c1O)C1CCCC(C)(O2)O1 (stereo not given),Potency,[1],inactive
same,Potency,[2],inactive
C/C=C/C(O)C1OC(=O)CC1Nc1ccc(C(=O)O)cc1 (stereo not given),Potency,[1],inactive
same,Potency,[2],inactive
COc1c(C)c(OCC(O)C(C)(C)O)cc2c1COC2=O (stereo not given),Potency,[1],inactive
same,Potency,[2],inactive
COc1cc2c(NC3CCN(CC4CCCCC4)CC3)nc(N3CCCN(C(C)C)CC3)nc2cc1OCCCN1CCCCC1,Potency,[1],inactive
same,Potency,[2],inactive
O=C(O)Cc1cn(C2OCC(O)C(O)C2O[C@@H]2O[C@H](CO)[C@@H](O)[C@H](O)[C@H]2O)c2ccccc12 (stereo not given in full),Potency,[1],inactive
same,Potency,[2],inactive
CO/N=C(/C(=O)N[C@@H]1C(=O)N2C(C(=O)O)=C(Cn3ccc(=N)n3CCO)CS[C@H]12)c1csc(N)n1,Potency,[1],inactive
same,Potency,[2],inactive
CC(C)(F)C[C@@H](N[C@@H](c1ccc(-c2ccc(S(C)(=O)=O)cc2)cc1)C(F)(F)F)C(=O)NC1(C#N)CC1,Potency,[1],inactive
same,Potency,[2],inactive
CC(C(O)/C=C/C(C)(C)O)C1CCC2(C)C3C(=O)C=C4C(CCC(O)C4(C)C)C3(C)CCC12C (stereo not given),Potency,[1],inactive
same,Potency,[2],inactive
CC(NC(=O)CCc1nc2ccccc2c(=O)[nH]1)c1ccccc1 (stereo not given),Potency,[1],inactive
same,Potency,[2],inactive
NC(=O)[C@H](O[C@@H]1O[C@H](CO)[C@@H](O)[C@H](O)[C@H]1O)c1ccccc1,Potency,[1],inactive
same,Potency,[2],inactive
Nc1ncnc2c([C@@H]3N[C@H](CO)[C@@H](O)[C@H]3O)c[nH]c12,Potency,[3],inactive
same,outcome,[4],inactive
C=C[C@H]1[C@H](O[C@@H]2O[C@H](CO)[C@@H](O)[C@H](O)[C@H]2O)OC=C(C(=O)OC)[C@H]1CCOC(=O)c1cc(O)c(O)c(O)c1,outcome,[4],inactive
C/C=C/C1=CC2=C(CO1)C(=O)C(C)(O)C(OC(=O)c1c(C)cc(OC)cc1O)C2 (stereo not given),Potency,[5],inactive
C=C1C(=O)O[C@H]2[C@H]1CC/C(C)=C/CC[C@@]1(C)O[C@@H]21,Potency,[6],6.66 µM (active)
same,Potency,[7],21.1 µM (active)
same,Potency,[8],11.8 µM (active)
same,Potency,[9],7.47 µM (active)
same,Potency,[10],6.68 µM (active)
same,Potency,[11],6.68 µM (active)
same,Potency,[12],18.8 µM (active)
same,Potency,[13],2.96 µM (active)
same,Potency,[14],7.43 µM (active)
same,outcome,[15],inactive
